Shown are actives, neighbours in structure and some others; about 0.49% of the full set was active somewhere.
EPAC1 agonist – EPAC1 (human) agonism; EPAC1 agonist qHTS, biochemical assay; response scale: 100% = response to 6.5 mM cAMP; Potency, µM (series often up to 154 µM), for the others: at the top dose activation, actives largely listed as activators; 360,000 tested, 0.073% active; AID 720707; also: nearly all actives have a fitted effect of over 60% in size
Target sequence (O95398 whole entry, looked up): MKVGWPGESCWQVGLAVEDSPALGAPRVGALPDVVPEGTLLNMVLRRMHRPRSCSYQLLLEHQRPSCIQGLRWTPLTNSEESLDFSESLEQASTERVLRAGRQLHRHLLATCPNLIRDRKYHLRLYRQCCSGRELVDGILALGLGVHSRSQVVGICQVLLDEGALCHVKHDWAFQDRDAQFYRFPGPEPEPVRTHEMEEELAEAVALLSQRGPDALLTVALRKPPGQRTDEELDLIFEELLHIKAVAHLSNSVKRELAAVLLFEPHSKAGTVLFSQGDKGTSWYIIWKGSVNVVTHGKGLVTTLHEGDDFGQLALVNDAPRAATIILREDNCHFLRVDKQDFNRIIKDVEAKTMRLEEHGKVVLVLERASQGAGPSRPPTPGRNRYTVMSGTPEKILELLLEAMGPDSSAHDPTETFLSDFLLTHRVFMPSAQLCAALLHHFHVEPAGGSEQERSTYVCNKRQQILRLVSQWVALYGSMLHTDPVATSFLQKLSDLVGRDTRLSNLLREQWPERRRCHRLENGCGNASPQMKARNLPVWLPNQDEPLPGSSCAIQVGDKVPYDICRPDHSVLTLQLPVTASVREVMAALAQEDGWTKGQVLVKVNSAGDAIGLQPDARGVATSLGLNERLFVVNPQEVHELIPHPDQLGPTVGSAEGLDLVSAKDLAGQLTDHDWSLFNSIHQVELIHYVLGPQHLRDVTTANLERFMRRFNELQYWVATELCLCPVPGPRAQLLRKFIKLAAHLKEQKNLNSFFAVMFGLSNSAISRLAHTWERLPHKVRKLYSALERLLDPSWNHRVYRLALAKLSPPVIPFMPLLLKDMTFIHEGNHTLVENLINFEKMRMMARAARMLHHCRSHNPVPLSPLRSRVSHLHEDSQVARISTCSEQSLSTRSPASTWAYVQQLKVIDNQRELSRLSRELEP
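Multi-concentration qHTS readout: loss of Rap1B-bound BODIPY-GDP fluorescence driven by 100 nM EPAC1 with excess GDP (50 uM), monitored kinetically at room temperature; agonist response expressed relative to 6.5 mM cAMP.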
USP1-UAF1 inh – USP1/UAF1 (human) deubiquitinase inhibition; recombinant USP1/UAF1, Ub-Rhodamine cleavage fluorescence; O94782; Potency, µM (top dose mostly 57.1 µM), for the others: at the highest dose activity change, negative = inhibition, usual class: inhibitors; AID 743255; 390,000 tested, 0.23% active; also: % is scaled to controls: 0 for no effect and ±100 for the full control effect; nearly all actives have a fitted effect of over 60% in size
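High-throughput fluorogenic screen: 1nM USP1/UAF1 complex, Ub-Rho substrate 150nM final, 50mM HEPES pH 7.8 with 0.5mM EDTA, 0.1 mg/ml BSA, 1mM TCEP and 0.01% Tween-20.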
EPAC2 ag – activates human EPAC2 exchange factor; Q8WZA2; EPAC2 activation, biochemical qHTS; response scale: 100% = 6.5 mM cAMP response; Potency, µM (series often up to 154 µM), inactives show at the top dose activation, most hits filed as activators; 360,000 tested, 0.079% active; AID 720711; also: nearly all actives have a fitted effect of over 50% in size
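Each well held 100 nM EPAC2, 250 nM RAP1B-BODIPY-GDP and 50 uM GDP. Fluorescence, read at 5-min intervals to 30 min, was referenced to a 6.5 mM cAMP positive control.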
EPAC2 antag – EPAC2 (human) antagonism; Potency, µM (series often up to 114 µM), inactives show top-dose activity, negative = inhibition, hits mostly inhibitors; AID 720708; EPAC2 GEF exchange of Rap1B-BODIPY-GDP, fluorescence; 360,000 tested, 0.18% active; Q8WZA2; also: % is scaled to controls: 0 for no effect and ±100 for the full control effect; nearly all actives have a fitted effect of over 45% in size
EPAC1 antag – EPAC1 (human) antagonism; Potency, µM (top dose mostly 115 µM), for inactives: at the highest dose activity change, negative = inhibition, hits mostly inhibitors; 360,000 tested, 0.14% active; O95398; EPAC1 GEF assay, Rap1b-BODIPY-GDP exchange fluorescence;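 also: plate controls were vehicle for no effect and positive control for full effect; nearly all actives have a fitted effect of over 50% in size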
Numbers without * were called inactive; i = inactive; ? = inconclusive; nt = not tested or not shown. Calls follow the shape of the dose curve; as a rule, active = well fitted curve in the direction sought with a large enough effect; inconclusive = small, poorly fitted or top-dose-only effect, or another doubt; inactive = no such curve, though single readings can be large; an effect the other way counts as inactive or inconclusive. Potency is read from the fitted curve at half-maximal effect.

SMILES | EPAC1 agonist | USP1-UAF1 inh | EPAC2 ag | EPAC2 antag | EPAC1 antag
CCn1nc(/C=C/c2ccccc2)nc2c(=O)n(C)c(=O)nc1-2 | 0% | 1.1µM* | 29% | ? | ?
C[C@H]1COC(=O)[C@@H](Cc2ccc(F)cc2)CC/C=C/C[C@H](CC(=O)N(CCO)Cc2ccccc2)C(=O)N1 | -5% | -17% | 7% | 12% | 2%
CC(C)OCCCNC(=O)c1c(N)n(CC2CCCO2)c2nc3ccccc3nc12 (centres undefined) | 6% | 28µM* | 3% | ? | ?
O=C(Nc1ccccc1C(F)(F)F)c1cccn(Cc2ccccc2)c1=O | nt | -26% | nt | nt | nt
CCOC(=O)c1c(/N=C/C2C(=O)NC(=O)NC2=O)sc2c1CCC2 | -12% | -10% | 9% | -20% | -17%
CC(C)CCOP(=O)(c1ccc(N(C)C)cc1)C(O)c1c(Cl)cccc1Cl (centres undefined) | -3% | -3% | 3% | ? | ?
O=C(Nc1ccc(OC(F)(F)F)cc1)c1cccn(Cc2ccccc2Cl)c1=O | nt | -20% | nt | nt | nt
O=C1C=CC(=O)C2C1C1(Cl)C(Cl)=C(Cl)C2(Cl)C1(Cl)Cl (centres undefined) | -1% | -23% | 9% | 56µM* | -12%
CCN(CC)c1ccc(N=Cc2c(O)n(-c3ccccc3)c(=O)[nH]c2=O)cc1 | -18% | ? | -10% | 40% | -9%
Cn1cccc1/C=C1\C(=O)NC(=O)N(Cc2ccccc2Cl)C1=O | -7% | -10% | 5% | -4% | 79µM*
C[C@@H]1C(=O)O[C@H]2CC34[C@H]5C[C@@H](C(C)(C)C)[C@]36[C@@H](OC(=O)[C@@H]6O)O[C@@]4(C(=O)O5)[C@]21O (some centres undefined) | 4% | 9% | 15% | -14% | -2%
O=C1NC(=O)N(Cc2ccco2)C(=O)/C1=C/c1ccc(-c2cccc([N+](=O)[O-])c2)o1 | 4% | ? | 0% | -27% | 50µM*
Cc1cccc(NP(=O)(Oc2ccccc2F)Oc2ccccc2F)c1 | 11% | -9% | 6% | ? | -15%
O=C1NC(=S)NC(=O)C1=Cc1ccc2c(c1)CCN2CCCCl | 15% | -5% | 2% | -11% | -26%
Cc1ccc(-c2[nH]c(=S)[nH]c(=O)c2C#N)cc1 | 6% | 0% | 5% | -10% | ?
COc1ccccc1N1C(=O)NC(=O)/C(=C/c2ccc([N+](=O)[O-])s2)C1=O | 2% | 32µM* | 5% | -1% | ?
COc1ccccc1NC(=O)Oc1cccc(OC(=O)c2ccccc2)c1 | 11% | ? | 13% | 4% | 4%
COC(=O)C1C2c3ccccc3C(c3ccccc32)C1(C)C(=O)OC (centres undefined) | 2% | 2% | 7% | 32µM* | 4%
COC1C(C)OC(OC2CC(C)(O)Cc3cc4c(c(O)c32)C(=O)c2c(O)cc3c(c2C4=O)OC2OC3(C)C(O)C(N(C)C)C2O)C(OC)C1(C)OC (centres undefined) | 100µM* | ? | 12% | 10% | 130%
O=c1[nH]c(=O)n(-c2ccccc2)c(O)c1/C=C/C=Nc1ccccc1 | ? | ? | 0% | 54% | 37%
O=C(OC1CCN(CCCl)CC1)C(c1ccccc1)c1ccccc1 | 6% | -24% | 10% | 13µM* | 2%
CC[C@H](C)/C=C(C)/C=C/C1=CC2=C(Cl)C(=O)[C@](C)(OC(C)=O)C(=O)C2=CO1 | 12% | 25µM* | 10% | 8.9µM* | ?
CCOc1ccccc1-n1c(O)c(C=Nc2ccc(N(CC)CC)cc2)c(=O)[nH]c1=O | 71µM* | ? | 100µM* | 32% | 8%
Oc1c(Cl)c(Cl)c(Cl)c(Cl)c1Cl | -32% | -20% | -5% | 10µM* | -22%
CCOc1ccc(CN(CCc2ccc3c(c2)OCO3)Cc2cc(OC)ccc2O)cc1 | nt | -15% | nt | nt | nt
SMILES | EPAC1 agonist | USP1-UAF1 inh | EPAC2 ag | EPAC2 antag | EPAC1 antag
O=C1NC(=O)N(c2cccc(Cl)c2)C(=O)/C1=C\c1ccc(Sc2nc3ccccc3[nH]2)o1 | -2% | -14% | 1% | -3% | 45µM*
CC1=NCCc2c1[nH]c1cc(O)ccc21 | 112µM* | 25µM* | 100µM* | i | 71%
COc1ccc(N2C(=O)NC(=O)/C(=C\c3ccc([N+](=O)[O-])s3)C2=O)cc1 | -5% | 16µM* | -18% | -4% | ?
CCn1c(O)c(C=Nc2ccc(N3CCOCC3)cc2)c(=O)n(CC)c1=S | 7% | 18µM* | 100µM* | 112% | 1%
CC(C)c1ccc(NC(=O)CN2C(=O)CN=C(c3ccccc3)c3ccccc32)cc1 | nt | -17% | nt | nt | nt
COc1ccc(/C=C2/C(=O)N(Cc3ccco3)C(=O)N(C(C)C)C2=O)cc1 | -5% | ? | -10% | 40% | 32µM*
Oc1ccc(Cl)cc1Cc1cc(Cl)ccc1O | 4% | -19% | 9% | 79µM* | -13%
CCOC(=O)[C@]1(C#N)[C@@H]2C=CC(C(N)=O)=CN2[C@@H](C(N)=O)[C@@H]1c1ccc(F)cc1 | 0% | ? | 4% | 4% | -15%
CCOC(=O)c1cc(CC)sc1/N=C/C1C(=O)NC(=S)NC1=O | -2% | ? | 89µM* | 201% | 4%
FC(F)(F)c1cccc(CC2CN(Cc3ccccc3)Cc3ccccc3N2c2cc(Cl)cc(Cl)c2)c1 (centres undefined) | -3% | -16% | -3% | 3% | 12%
CCCNC(=O)c1c(N)n(CC2CCCO2)c2nc3ccccc3nc12 (centres undefined) | -3% | ? | 3% | -6% | -21%
Cc1ccccc1N1C(=O)NC(=O)/C(=C\c2ccc3c(c2)CCCN3Cc2ccccc2)C1=O | 12% | ? | -3% | -5% | 35µM*
Cc1cc(NC(=O)c2cccn(Cc3cccc([N+](=O)[O-])c3)c2=O)no1 | nt | -13% | nt | nt | nt
CC(C)[C@@]1(NC(=O)[C@@H]2C[C@@H]3c4cccc5[nH]cc(c45)C[C@H]3N(C)C2)O[C@@]2(O)[C@@H]3CCCN3C(=O)[C@H](Cc3ccccc3)N2C1=O | -23% | -25% | 1% | 5% | -2%
Cc1ccc(/C=C2\C(=O)NC(=S)N(c3ccccc3F)C2=O)s1 | 2% | -15% | -10% | -1% | ?
CC(C)C[C@H]1C(=O)N2CCCC2[C@]2(O)O[C@](NC(=O)[C@@H]3C=C4c5cccc6[nH]cc(c56)CC4N(C)C3)(C(C)C)C(=O)N12 (some centres undefined) | -28% | 13µM* | 0% | 6% | -5%
O=P(Nc1cccc(F)c1)(Oc1ccccc1F)Oc1ccccc1F | 14% | -7% | 23% | 35µM* | ?
COc1ccc(N2C(=O)/C(=C/C=C/c3ccccc3[N+](=O)[O-])C(=O)NC2=S)cc1 | -4% | ? | -4% | -8% | 45µM*
CCC(=O)N1CC(=O)Nc2ccc(C)cc2C1c1ccc(F)cc1 (centres undefined) | nt | -8% | nt | nt | nt
CC(C)[C@H]1C(=O)N2CCC[C@H]2[C@]2(O)O[C@](NC(=O)[C@@H]3C=C4c5cccc6[nH]cc(c56)C[C@H]4N(C)C3)(C(C)C)C(=O)N12 | -14% | 22µM* | 11% | 8% | ?
CC(C)(C)c1csc(NC(=O)Nc2ccccc2)n1 | 7% | -13% | 22% | -17% | ?
